Measurements as given in ChEMBL document CHEMBL1961873, “Compounds: GSK PKIS; Assays: Nanosyn kinase panel” (2012).
“And” between values parts separate entries of the source, which are not always exact repeats. Equal values may be shown once.

Columns and labels:
[1] = molecular target: Serine/threonine-protein kinase pim-2 (Homo sapiens) (UniProt Q9P1W9); settings: at 1 µM;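 further: each value is a mean of the inhibition measurements against the kinase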
[2] = molecular target: Serine/threonine-protein kinase pim-3 (Homo sapiens) (UniProt Q86V86); settings: at 0.1 µM
[3] = molecular target: Serine/threonine-protein kinase pim-3 (Homo sapiens) (UniProt Q86V86); settings: at 1 µM
[4] = molecular target: T1, MAP kinase-activated protein kinase 5 (Homo sapiens) (UniProt Q8IW41); settings: at 0.1 µM
T1 sequence (whole entry): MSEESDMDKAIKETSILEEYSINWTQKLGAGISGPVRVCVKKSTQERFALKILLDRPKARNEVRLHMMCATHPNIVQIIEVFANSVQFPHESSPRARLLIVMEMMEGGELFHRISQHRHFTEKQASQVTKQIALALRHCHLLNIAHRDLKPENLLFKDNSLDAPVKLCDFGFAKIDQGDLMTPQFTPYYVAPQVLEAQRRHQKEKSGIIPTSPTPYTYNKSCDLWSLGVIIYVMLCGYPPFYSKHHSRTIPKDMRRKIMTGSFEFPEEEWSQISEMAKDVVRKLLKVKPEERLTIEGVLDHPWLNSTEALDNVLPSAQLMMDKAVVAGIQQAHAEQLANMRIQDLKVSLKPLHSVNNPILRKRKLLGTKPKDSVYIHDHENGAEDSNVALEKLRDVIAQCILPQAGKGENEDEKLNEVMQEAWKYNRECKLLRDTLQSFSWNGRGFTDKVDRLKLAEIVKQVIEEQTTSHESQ

[5] = molecular target: T1, MAP kinase-activated protein kinase 5 (Homo sapiens); settings: at 1 µM
[6] = molecular target: Serine/threonine-protein kinase SIK1 (Homo sapiens) (UniProt P57059); settings: at 0.1 µM
[7] = molecular target: Serine/threonine-protein kinase SIK1 (Homo sapiens) (UniProt P57059); settings: at 1 µM
[8] = molecular target: Serine/threonine-protein kinase SIK2 (Homo sapiens) (UniProt Q9H0K1); settings: at 0.1 µM
[9] = molecular target: Serine/threonine-protein kinase SIK2 (Homo sapiens) (UniProt Q9H0K1); settings: at 1 µM
[10] = molecular target: T2, Serine/threonine-protein kinase TBK1 (Homo sapiens) (UniProt Q9UHD2); settings: at 0.1 µM;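 further: values are the mean TBK1 inhibition, taken from the GSK PKIS screening data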
T2 sequence (whole entry): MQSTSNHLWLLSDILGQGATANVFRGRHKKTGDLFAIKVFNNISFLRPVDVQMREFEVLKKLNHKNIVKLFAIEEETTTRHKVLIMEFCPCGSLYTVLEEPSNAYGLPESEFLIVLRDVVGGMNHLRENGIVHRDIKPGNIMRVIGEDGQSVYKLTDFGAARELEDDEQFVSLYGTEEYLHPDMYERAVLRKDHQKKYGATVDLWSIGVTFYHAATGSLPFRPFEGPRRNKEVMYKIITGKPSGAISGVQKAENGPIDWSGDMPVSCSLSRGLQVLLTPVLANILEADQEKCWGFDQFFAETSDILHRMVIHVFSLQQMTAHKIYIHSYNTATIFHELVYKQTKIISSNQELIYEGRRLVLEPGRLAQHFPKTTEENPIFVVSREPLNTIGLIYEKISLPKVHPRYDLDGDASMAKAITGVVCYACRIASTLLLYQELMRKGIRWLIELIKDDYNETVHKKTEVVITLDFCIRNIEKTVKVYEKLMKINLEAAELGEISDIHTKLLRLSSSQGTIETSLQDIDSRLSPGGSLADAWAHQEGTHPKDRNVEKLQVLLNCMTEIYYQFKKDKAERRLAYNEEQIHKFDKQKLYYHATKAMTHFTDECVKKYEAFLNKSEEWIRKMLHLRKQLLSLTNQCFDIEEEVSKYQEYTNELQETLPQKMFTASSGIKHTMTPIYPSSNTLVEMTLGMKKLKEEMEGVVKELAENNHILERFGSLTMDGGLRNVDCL

Sequence of Serine/threonine-protein kinase pim-2 (Homo sapiens) (Q9P1W9 whole entry, looked up): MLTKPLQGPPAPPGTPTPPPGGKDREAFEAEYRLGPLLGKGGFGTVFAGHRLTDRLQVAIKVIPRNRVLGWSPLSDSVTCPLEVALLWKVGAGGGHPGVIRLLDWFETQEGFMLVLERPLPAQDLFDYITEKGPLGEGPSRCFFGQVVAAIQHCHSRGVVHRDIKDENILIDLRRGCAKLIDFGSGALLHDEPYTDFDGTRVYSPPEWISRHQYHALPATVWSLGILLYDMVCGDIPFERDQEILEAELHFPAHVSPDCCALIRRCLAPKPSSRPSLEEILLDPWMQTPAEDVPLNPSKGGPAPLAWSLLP
Sequence of Serine/threonine-protein kinase SIK1 (Homo sapiens) (P57059 whole entry): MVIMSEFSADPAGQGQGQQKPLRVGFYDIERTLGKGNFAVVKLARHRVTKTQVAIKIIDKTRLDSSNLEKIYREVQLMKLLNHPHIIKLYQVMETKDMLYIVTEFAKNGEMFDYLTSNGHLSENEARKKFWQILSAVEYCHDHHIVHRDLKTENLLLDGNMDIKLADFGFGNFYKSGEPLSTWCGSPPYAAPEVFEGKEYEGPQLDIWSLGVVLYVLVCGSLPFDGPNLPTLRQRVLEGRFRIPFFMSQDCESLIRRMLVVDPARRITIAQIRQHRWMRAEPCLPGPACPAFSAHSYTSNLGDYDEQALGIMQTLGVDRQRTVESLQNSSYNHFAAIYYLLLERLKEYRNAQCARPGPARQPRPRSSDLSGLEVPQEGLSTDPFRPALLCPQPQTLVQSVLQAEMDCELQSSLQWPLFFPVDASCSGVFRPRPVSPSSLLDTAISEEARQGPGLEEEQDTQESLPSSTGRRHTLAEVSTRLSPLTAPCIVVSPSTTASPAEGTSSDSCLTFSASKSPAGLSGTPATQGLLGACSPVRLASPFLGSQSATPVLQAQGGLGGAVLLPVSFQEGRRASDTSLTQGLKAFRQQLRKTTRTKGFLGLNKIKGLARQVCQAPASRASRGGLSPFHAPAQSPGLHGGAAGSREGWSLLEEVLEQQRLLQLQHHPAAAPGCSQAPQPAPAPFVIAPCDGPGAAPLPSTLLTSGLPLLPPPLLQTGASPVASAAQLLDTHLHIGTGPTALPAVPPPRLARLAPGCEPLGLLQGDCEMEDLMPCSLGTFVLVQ
Sequence of Serine/threonine-protein kinase SIK2 (Homo sapiens) (Q9H0K1 whole entry, looked up): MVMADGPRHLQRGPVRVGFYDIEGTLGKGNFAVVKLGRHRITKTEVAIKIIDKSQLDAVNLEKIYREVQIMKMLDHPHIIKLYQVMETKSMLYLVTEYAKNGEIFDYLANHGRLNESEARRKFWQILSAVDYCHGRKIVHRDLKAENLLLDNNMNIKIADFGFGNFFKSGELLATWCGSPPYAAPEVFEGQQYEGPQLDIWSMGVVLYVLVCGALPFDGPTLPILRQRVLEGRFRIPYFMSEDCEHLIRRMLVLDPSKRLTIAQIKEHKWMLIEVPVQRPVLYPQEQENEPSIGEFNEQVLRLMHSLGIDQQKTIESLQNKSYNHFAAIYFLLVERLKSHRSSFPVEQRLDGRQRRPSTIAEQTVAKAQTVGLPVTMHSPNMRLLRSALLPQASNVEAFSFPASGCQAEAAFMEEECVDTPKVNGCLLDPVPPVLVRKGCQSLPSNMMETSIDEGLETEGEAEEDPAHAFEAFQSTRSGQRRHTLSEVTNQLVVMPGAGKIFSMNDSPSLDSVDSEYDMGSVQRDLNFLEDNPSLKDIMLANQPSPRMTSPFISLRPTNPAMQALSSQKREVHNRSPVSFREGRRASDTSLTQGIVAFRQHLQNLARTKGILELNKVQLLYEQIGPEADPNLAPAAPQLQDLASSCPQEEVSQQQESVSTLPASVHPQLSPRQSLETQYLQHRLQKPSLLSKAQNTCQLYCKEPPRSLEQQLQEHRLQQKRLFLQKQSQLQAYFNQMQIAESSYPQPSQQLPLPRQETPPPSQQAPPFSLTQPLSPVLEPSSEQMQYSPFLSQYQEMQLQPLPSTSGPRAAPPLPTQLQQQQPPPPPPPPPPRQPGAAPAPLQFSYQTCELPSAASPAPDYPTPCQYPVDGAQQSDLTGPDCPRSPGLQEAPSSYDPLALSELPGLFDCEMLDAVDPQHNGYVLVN

SMILES	inhibition [1]	inhibition [2]	inhibition [3]	inhibition [4]	inhibition [5]	inhibition [6]	inhibition [7]	inhibition [8]	inhibition [9]	inhibition [10]
CNC(=O)c1sc(-n2cnc3cc(OC)c(OC)cc32)cc1OCc1ccccc1C(F)(F)F	0.56%	-0.77%	-0.33%	1.17%	1.03%	5.73%	11.3%	7.24%	8.75%	1.68%
NS(=O)(=O)c1ccc(N/N=C2\C(=O)Nc3cccc(CCc4ccncc4)c32)cc1	0.64%	0.22%	0.75%	0.36%	0.28%	1.17%	2.64%	2.91%	-0.94%	1.99%
COc1c(C(N)=O)cc(-c2ccc(Cl)cc2)cc1-c1ccc(S(N)(=O)=O)cc1	-0.88%	-0.2%	0.43%	1.35%	2.31%	10.7%	16.1%	8.28%	6.93%	4.69%
O=C(O[C@H]1CN[C@H](C#Cc2cc3ncnc(Nc4ccc(OCc5cccc(F)c5)c(Cl)c4)c3s2)C1)N1CCOCC1	0.28%	0.37%	1.35%	2.46%	4.32%	2.74%	9.18%	8.56%	11.1%	1.96%
CC1=C(C(=O)Nc2ccc3[nH]nc(C)c3c2)C(c2ccc(C(F)(F)F)cc2)CC(=O)N1 (stereo not given)	0.55%	0.17%	-2.32%	0.34%	-0.66%	0.72%	1.39%	4.07%	0.64%	-1.52%
Cc1cc(O)cc(C)c1/C=C/c1cncc(C(N)=O)c1	0.5%	-0.22%	-1.42%	0.25%	-0.19%	48.9%	89%	6.79%	37.5%	2.21%
COc1cccc(-n2ncc3c(N/N=C/c4ccc(C(=O)NCCN(C)C)cc4)ncnc32)c1	0.88%	0.5%	3.82%	0.76%	0.52%	18.3%	61.2%	34.6%	76%	2.76%
NS(=O)(=O)c1ccc(N/N=C2\C(=O)Nc3ccc(C(=O)NCc4ccncc4)cc32)cc1	4.93%	1.9%	8.56%	1.84%	6.01%	3.99%	19.8%	6.03%	17.1%	3.83%
CN1CCC(n2cnc(-c3ccc(F)cc3)c2-c2ccnc(NCCO)n2)CC1	2.65%	1.55%	5.22%	1.7%	4.06%	2.04%	6.87%	4.44%	16.6%	-0.04%
CS(=O)(=O)Nc1ccc(-c2cc(-c3ccccc3)cc(C(N)=O)c2N)cc1	0.82%	0.62%	1.22%	0.73%	3.19%	1.69%	7.99%	-1.02%	3.58%	1.82%
COc1cc2c(cc1Nc1nc(Nc3cccc(F)c3C(N)=O)c3cc[nH]c3n1)N(C(=O)CN1CCN(C(C)C)CC1)CC2	0.2%	0.01%	1.84%	0.57%	1.03%	5.86%	8.52%	3.09%	0.18%	2.33%
CN(c1ccc(NC(=O)NCCN2CCOCC2)cc1)c1ccnc(Nc2ccc(CS(C)(=O)=O)cc2)n1	0.65%	0.45%	2%	1.83%	3.14%	2.8%	17.4%	9.27%	11.2%	1.55%
CCS(=O)(=O)c1ccc(OC)c(Nc2ncc(-c3cccc(C(C)=O)c3)o2)c1	-0.01%	0.38%	4.79%	1.84%	2%	6.02%	15.1%	3.14%	14%	0.54%
CNC(=O)c1ncccc1Nc1nc(Nc2cc3c(cc2OC)CCCN3C(=O)CN(C)C)nc2[nH]ccc12	5.43%	2.42%	22.6%	0.95%	0.65%	4.63%	6.54%	3.05%	0.1%	5.66%
Cc1cc(O)cc(C)c1/C=C/c1cncc(C(=O)OC(C)(C)C)c1	1.55%	-1.42%	2.22%	0.68%	1.6%	18.8%	71.9%	10.5%	12.3%	2.04%
COc1cccc(Nc2nccc(-c3cnn4ncccc34)n2)c1	2.39%	2.39%	17.6%	0.42%	3.44%	6.56%	20.8%	4.86%	13.6%	4.06%
CN1CCC(C(=O)Nc2n[nH]c3nc(-c4ccc(O)cc4)c(Br)cc23)CC1	14.5% and 16.5%	8.95% and 8.97%	48.5% and 44.8%	1.61% and 0.79%	3.66% and 0.86%	3.1% and 1.53%	9.27% and 8.23%	7.89% and -2.04%	9.87% and 5.33%	4.48% and 3.27%
c1ccc(-c2n[nH]cc2-c2ccnc(-c3ccc(OCCn4ccnc4)cc3)c2)nc1	0.26%	0.51%	0.09%	0.48%	1.25%	1.64%	6.26%	0.8%	10%	0.6%
CC1(C)CC(n2cnc(-c3ccc(F)cc3)c2-c2ccnc(N)n2)CC(C)(C)N1	0.96%	-0.62%	0.93%	0.28%	0.93%	0.72%	3.05%	1.72%	1.15%	0.42%
FC(F)(F)CNc1nccc(-c2cnn3ncccc23)n1	1.1%	-0.3%	1.93%	1.14%	0.15%	2.46%	1.86%	-0.9%	0.27%	1.42%
